Legend:
Conditions in all cases: concentration: 1 μM, replicates: in singlicate; n = 1
TIE2 = test system: T1, TIE2
T1 construct: gene TEK

TLK1 = test system: TLK1
TLK2 = test system: TLK2
TNIK = test system: TNIK
TNK1 = test system: TNK1
TNK2 = test system: TNK2
TNNI3K = test system: TNNI3K
TRKA = test system: T2, TRKA
T2 construct: gene NTRK1

TRKB = test system: TRKB
TRKC = test system: T3, TRKC
T3 construct: gene NTRK3

TRPM6 = test system: TRPM6
TSSK1B = test system: TSSK1B
TSSK3 = test system: TSSK3
TTK = test system: TTK
TXK = test system: TXK
[1] = test system: TYK2(JH1domain-catalytic)
[2] = test system: TYK2(JH2domain-pseudokinase)
TYRO3 = test system: TYRO3
ULK1 = test system: ULK1
ULK2 = test system: ULK2
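Note: KINOMEscan kinase panel screen.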

Structure (SMILES) | %Inh (TIE2) [%] | %Inh (TLK1) [%] | %Inh (TLK2) [%] | %Inh (TNIK) [%] | %Inh (TNK1) [%] | %Inh (TNK2) [%] | %Inh (TNNI3K) [%] | %Inh (TRKA) [%] | %Inh (TRKB) [%] | %Inh (TRKC) [%] | %Inh (TRPM6) [%] | %Inh (TSSK1B) [%] | %Inh (TSSK3) [%] | %Inh (TTK) [%] | %Inh (TXK) [%] | %Inh [1] [%] | %Inh [2] [%] | %Inh (TYRO3) [%] | %Inh (ULK1) [%] | %Inh (ULK2) [%]
CCC(=O)c1c(-c2ccccc2)c2cc(Cl)ccc2c(=O)n1Cc1cc(S(C)(=O)=O)n(CC(N)=O)n1 | 24 | 2 | 0 | 4 | 0 | 0 | 0 | 0 | 0 | 0 | 0 | 0 | 0 | 8 | 0 | 0 | 0 | 0 | 0 | 0
CCc1ccc(-c2ccc3c(c2)-c2nn(C)cc2S(=O)(=O)N3C)cc1 | 0 | 35 | 0 | 38 | 14 | 0 | 0 | 0 | 0 | 0 | 0 | 0 | 0 | 0 | 0 | 0 | 0 | 0 | 0 | 0
COC(=O)c1c(-c2ccccc2)c2cc(C)ccc2c(=O)n1Cc1ccccc1 | 0 | 9 | 0 | 0 | 0 | 0 | 0 | 0 | 0 | 0 | 0 | 0 | 0 | 5 | 0 | 0 | 0 | 0 | 0 | 0
Nc1ncnc2c1ncn2-c1cccc(F)c1 [SKF-97560] | 0 | 0 | 0 | 4 | 23 | 15 | 100 | 60 | 41 | 41 | 74 | 22 | 20 | 0 | 0 | 38 | 35 | 9 | 7 | 26
CCn1c(-c2nonc2N)nc2ccccc21 [SB-693162/GW549034] | 0 | 5 | 0 | 0 | 0 | 0 | 0 | 20 | 43 | 15 | 0 | 0 | 0 | 29 | 12 | 0 | 25 | 0 | 40 | 31
COc1cc2nccc(Nc3cccc(Oc4ccccc4)c3)c2cc1OC.Cl [GW284543] | 12 | 0 | 0 | 0 | 0 | 12 | 10 | 34 | 5 | 2 | 11 | 11 | 13 | 0 | 3 | 5 | 0 | 0 | 6 | 15
COc1ccc(CNC(=O)NC2CCN(c3ccnc(Nc4ccc(F)cc4)n3)C2)cc1 (stereo not drawn) [GSK1379706] | 2 | 26 | 16 | 0 | 0 | 10 | 10 | 54 | 26 | 44 | 4 | 0 | 21 | 21 | 0 | 27 | 23 | 0 | 0 | 0
CCCNC(=O)Nc1ccc(Oc2ncnc3ccn(C)c23)cc1 | 7 | 3 | 0 | 18 | 0 | 0 | 0 | 0 | 0 | 13 | 0 | 0 | 0 | 0 | 0 | 13 | 22 | 0 | 14 | 10
COc1ccc(-c2cc3c(C)nc(N)nc3n([C@H]3CC[C@H](OCCO)CC3)c2=O)cn1 | 0 | 14 | 0 | 0 | 34 | 0 | 1 | 0 | 0 | 0 | 0 | 2 | 0 | 0 | 2 | 0 | 0 | 0 | 0 | 0
Nc1n[nH]c2ncc(-c3ccccc3)cc12 [SB-517081] | 0 | 0 | 2 | 1 | 0 | 21 | 12 | 17 | 37 | 31 | 21 | 16 | 4 | 33 | 0 | 45 | 92.7 | 0 | 3 | 0
CN(C)c1cc(-c2ccc3c(N)n[nH]c3c2)nc(N)n1 [GSK2219329] | 0 | 9 | 0 | 0 | 0 | 1 | 0 | 0 | 0 | 0 | 13 | 0 | 6 | 0 | 97.2 | 14 | 25 | 0 | 0 | 0
Cc1ccccc1COc1cc(-n2cnc3cc(Cl)ccc32)sc1C(N)=O [GW813349] | 0 | 0 | 0 | 30 | 12 | 0 | 0 | 0 | 0 | 5 | 0 | 3 | 0 | 2 | 9 | 5 | 5 | 5 | 0 | 0
Nc1ncnc2c1ncn2-c1ccc(Cl)cc1 [AH2635] | 0 | 0 | 0 | 0 | 0 | 0 | 0 | 14 | 0 | 16 | 44 | 0 | 16 | 0 | 5 | 25 | 39 | 0 | 0 | 0
OCCCNc1nccc(-c2c(-c3cccc(C(F)(F)F)c3)nn3cc(C(F)(F)F)ccc23)n1 [GW630813] | 0 | 6 | 0 | 3 | 0 | 0 | 0 | 0 | 7 | 3 | 0 | 0 | 6 | 0 | 0 | 14 | 13 | 0 | 0 | 0
O=C(NCCNc1ccnc(Nc2ccc(F)cc2)n1)Nc1ccc2c(c1)OCO2 [GSK1379882] | 0 | 22 | 20 | 0 | 0 | 9 | 0 | 4 | 0 | 17 | 26 | 0 | 24 | 15 | 100 | 21 | 28 | 0 | 0 | 0
Cc1cccc(-c2nc(Nc3ccc4c(cnn4C)c3)c3ccccc3n2)n1 [GW876731] | 27 | 0 | 11 | 0 | 43 | 0 | 0 | 44 | 0 | 0 | 0 | 3 | 0 | 0 | 10 | 20 | 39 | 5 | 8 | 13
CCC(=O)c1c(-c2ccccc2)c2cc(Cl)ccc2c(=O)n1Cc1cc(C(=O)NC2CC2)n(C)n1 | 0 | 8 | 0 | 0 | 0 | 0 | 0 | 0 | 0 | 7 | 0 | 0 | 0 | 15 | 24 | 8 | 1 | 0 | 0 | 6
COc1ccc(-c2cc3c(C)nc(N)nc3n([C@H]3CC[C@H](O)CC3)c2=O)cn1 | 0 | 0 | 0 | 0 | 0 | 0 | 0 | 0 | 0 | 0 | 0 | 0 | 0 | 0 | 0 | 0 | 0 | 0 | 0 | 0
COc1cccc(C2=C(N(C)c3ccccc3)C(=O)NC2=O)c1 [SB-334865] | 0 | 4 | 4 | 0 | 0 | 19 | 11 | 0 | 0 | 23 | 26 | 0 | 7 | 0 | 22 | 12 | 42 | 0 | 19 | 0
COc1cc2ncn(-c3cc(OCCCc4ccccc4)c(C(N)=O)s3)c2cc1OC [GSK205189] | 0 | 0 | 0 | 22 | 12 | 7 | 0 | 55 | 0 | 24 | 0 | 0 | 10 | 12 | 0 | 0 | 0 | 0 | 2 | 0
COc1cc(Nc2ccnc3ccc(C(F)(F)F)cc23)cc(OC)c1OC [GW577382] | 0 | 6 | 0 | 0 | 14 | 16 | 24 | 48 | 0 | 14 | 0 | 0 | 13 | 17 | 54 | 19 | 0 | 0 | 0 | 0

— PMC5540273 (PLoS ONE, 2017)
